According to PMC5540273 (PLoS ONE, 2017):

Tests used:
Conditions in all cases: concentration: 1 μM, replicates: in singlicate; n = 1
DAPK2 = tested on: DAPK2
DAPK3 = tested on: DAPK3
DCAMKL1 = tested on: T1, DCAMKL1
T1 construct: gene DCLK1

DCAMKL2 = tested on: T2, DCAMKL2
T2 construct: gene DCLK2

DCAMKL3 = tested on: T3, DCAMKL3
T3 construct: gene DCLK3

DDR1 = tested on: DDR1
DDR2 = tested on: DDR2
DLK = tested on: T4, DLK
T4 construct: gene MAP3K12

DMPK2 = tested on: T5, DMPK2
T5 construct: gene CDC42BPG

DMPK = tested on: DMPK
DRAK1 = tested on: T6, DRAK1
T6 construct: gene STK17A

DRAK2 = tested on: T7, DRAK2
T7 construct: gene STK17B

DYRK1A = tested on: DYRK1A
DYRK1B = tested on: DYRK1B
DYRK2 = tested on: DYRK2
EGFR = tested on: EGFR
EIF2AK1 = tested on: EIF2AK1
EPHA1 = tested on: EPHA1
EPHA2 = tested on: EPHA2
EPHA3 = tested on: EPHA3
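Note: KINOMEscan kinase panel screen.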

| Compound | %Inh (DAPK2) | %Inh (DAPK3) | %Inh (DCAMKL1) | %Inh (DCAMKL2) | %Inh (DCAMKL3) | %Inh (DDR1) | %Inh (DDR2) | %Inh (DLK) | %Inh (DMPK2) | %Inh (DMPK) | %Inh (DRAK1) | %Inh (DRAK2) | %Inh (DYRK1A) | %Inh (DYRK1B) | %Inh (DYRK2) | %Inh (EGFR) | %Inh (EIF2AK1) | %Inh (EPHA1) | %Inh (EPHA2) | %Inh (EPHA3) |
| --- | --- | --- | --- | --- | --- | --- | --- | --- | --- | --- | --- | --- | --- | --- | --- | --- | --- | --- | --- | --- |
| Cc1ccc(-c2cc(-c3c[nH]nc3-c3ccccn3)ccn2)cc1 [GW684088] | 9% | 25% | 21% | 24% | 0% | 13% | 47% | 45% | 5% | 0% | 12% | 0% | 11% | 6% | 0% | 6% | 0% | 0% | 0% | 49% |
| Cn1ccc2ncnc(Oc3cccc(C(=O)Nc4ccccc4)c3)c21 | 24% | 0% | 28% | 0% | 0% | 0% | 9% | 0% | 0% | 11% | 0% | 12% | 2% | 24% | 0% | 0% | 18% | 0% | 0% | 0% |
| O=C(Nc1n[nH]c2nc(-c3nccs3)c(Br)cc12)C1CC1 [SB-742251] | 0% | 6% | 4% | 0% | 0% | 0% | 26% | 34% | 0% | 0% | 0% | 0% | 30% | 0% | 36% | 0% | 1% | 0% | 0% | 0% |
| Nc1nc(-c2nccs2)c(-c2ccnc3ccccc23)s1 [GW693542] | 0% | 10% | 13% | 0% | 6% | 9% | 5% | 33% | 6% | 100% | 9% | 0% | 20% | 25% | 7% | 26% | 3% | 5% | 3% | 0% |
| Cc1c(O)cccc1Nc1ccnc2ccc(C(F)(F)F)cc12.Cl [GW466413] | 0% | 0% | 0% | 0% | 0% | 16% | 24% | 43% | 0% | 0% | 14% | 0% | 29% | 0% | 0% | 28% | 0% | 77% | 11% | 3% |
| COc1cccc(-c2cc(-c3c[nH]nc3-c3ccccn3)ccn2)c1 [GW680338] | 22% | 23% | 13% | 0% | 0% | 3% | 37% | 28% | 6% | 0% | 0% | 2% | 13% | 14% | 1% | 31% | 2% | 0% | 0% | 11% |
| CN(C)CCN(C)C(=O)c1cc(-c2ccncc2)c(-c2ccc(Cl)c(O)c2)o1.Cl.Cl [SB-710397] | 0% | 33% | 56% | 9% | 0% | 34% | 38% | 34% | 47% | 0% | 23% | 0% | 9% | 0% | 0% | 30% | 0% | 45% | 5% | 0% |
| O=C(Nc1n[nH]c2cc(-c3cccc(F)c3F)ccc12)C1CC1 [SB-733894] | 24% | 35% | 21% | 0% | 0% | 0% | 0% | 0% | 0% | 0% | 0% | 0% | 2% | 0% | 14% | 12% | 23% | 13% | 16% | 18% |
| COc1ccc(C2=C(Nc3cccc(C(=O)O)c3)C(=O)NC2=O)cc1 [SB-390765] | 5% | 0% | 32% | 0% | 0% | 0% | 19% | 0% | 12% | 4% | 19% | 7% | 9% | 0% | 20% | 0% | 11% | 7% | 9% | 11% |
| Cl.NC(=O)c1cccc(Nc2nccc(Nc3ccc(Oc4cccc(Cl)c4)c(Cl)c3)n2)c1 [GW659008] | 0% | 22% | 0% | 13% | 0% | 1% | 0% | 24% | 55% | 0% | 13% | 0% | 5% | 4% | 13% | 96.9% | 0% | 0% | 0% | 5% |
